Data from PubChem BioAssay (EPA / NIEHS).
Records with an inconclusive call do not appear. The source holds several records for some structures; these can differ, active in one and inactive in another. The source made the active and inactive calls. How the source made its calls, unless noted: active means hit-call score of the fitted dose curve at least 0.9, where 1 is the maximum; inconclusive means response in the unintended direction; inactive means score below 0.9.

Key:
[1] = target: Aryl hydrocarbon receptor (Homo sapiens) (UniProt P35869); assay: ATG_Ahr_CIS: Attagene CIS-FACTORIAL HepG2 Assay for human Aryl Hydrocarbon Receptor (Ahr) (AID 2282930; active means hit-call score of the fitted dose curve at least 0.9, where 1 is the maximum; inactive means score below 0.9); details: HepG2 AhR cis-factorial reporter transcription; actives raise or lower the signal
Chain of Aryl hydrocarbon receptor (Homo sapiens) (P35869 whole entry, looked up): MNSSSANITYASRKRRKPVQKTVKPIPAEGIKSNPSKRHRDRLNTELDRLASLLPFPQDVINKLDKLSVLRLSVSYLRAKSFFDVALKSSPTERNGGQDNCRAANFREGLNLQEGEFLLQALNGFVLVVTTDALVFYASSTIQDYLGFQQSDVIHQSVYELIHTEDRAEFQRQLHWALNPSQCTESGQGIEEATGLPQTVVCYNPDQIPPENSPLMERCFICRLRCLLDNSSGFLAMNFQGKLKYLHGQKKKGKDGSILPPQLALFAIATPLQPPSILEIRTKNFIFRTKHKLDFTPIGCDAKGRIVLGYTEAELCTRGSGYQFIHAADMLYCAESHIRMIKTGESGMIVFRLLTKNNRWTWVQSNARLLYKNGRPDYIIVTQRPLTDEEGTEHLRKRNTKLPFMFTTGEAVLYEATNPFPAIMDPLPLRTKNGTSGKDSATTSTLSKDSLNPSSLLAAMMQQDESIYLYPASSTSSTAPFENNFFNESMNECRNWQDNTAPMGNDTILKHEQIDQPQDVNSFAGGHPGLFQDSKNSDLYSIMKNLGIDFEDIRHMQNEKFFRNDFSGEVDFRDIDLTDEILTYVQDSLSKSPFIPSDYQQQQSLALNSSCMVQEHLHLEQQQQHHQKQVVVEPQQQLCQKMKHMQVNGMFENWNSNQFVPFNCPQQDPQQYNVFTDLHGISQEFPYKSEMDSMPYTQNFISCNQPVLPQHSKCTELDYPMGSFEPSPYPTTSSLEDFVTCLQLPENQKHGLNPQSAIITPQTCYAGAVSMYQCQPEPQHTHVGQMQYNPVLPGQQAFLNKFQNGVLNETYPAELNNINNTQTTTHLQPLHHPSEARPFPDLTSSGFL
Method in brief: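 HepG2 cells transiently transfected with cis-element-driven multiplexed reporter transcription units; endogenous transcription factor activity measured as reporter mRNA 24 h after dosing. RT-PCR, 6-FAM labelling, HpaI digestion, capillary electrophoresis; bidirectional fitting versus DMSO baseline.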

[2] = target: Transcription factor E2F1 (Homo sapiens) (UniProt Q01094); assay: ATG_E2F_CIS: Attagene CIS-FACTORIAL HepG2 Assay for human E2F Transcription Factor 1 (AID 2282935; active means hit-call score of the fitted dose curve at least 0.9, where 1 is the maximum; inactive means score below 0.9); details: HepG2 Attagene cis-reporter, E2F reporter RNA transcripts; actives raise or lower the signal
Chain of Transcription factor E2F1 (Homo sapiens) (Q01094 whole entry, looked up): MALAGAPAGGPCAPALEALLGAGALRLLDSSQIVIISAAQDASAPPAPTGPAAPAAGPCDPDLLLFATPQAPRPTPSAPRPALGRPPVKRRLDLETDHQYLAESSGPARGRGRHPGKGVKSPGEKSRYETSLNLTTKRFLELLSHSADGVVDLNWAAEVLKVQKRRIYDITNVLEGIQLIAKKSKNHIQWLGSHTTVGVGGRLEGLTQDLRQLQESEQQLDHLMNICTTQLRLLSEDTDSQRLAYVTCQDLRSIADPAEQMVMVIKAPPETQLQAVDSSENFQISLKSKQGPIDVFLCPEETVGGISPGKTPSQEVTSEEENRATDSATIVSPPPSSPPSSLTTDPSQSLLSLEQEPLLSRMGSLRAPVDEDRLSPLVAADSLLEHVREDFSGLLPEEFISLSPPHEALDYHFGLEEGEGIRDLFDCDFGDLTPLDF
Method in brief: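 First, HepG2 cells were transfected with reporter transcription units. Next, they were dosed for 24 h. Then RNA was isolated, converted to cDNA, PCR-amplified, FAM-labeled, HpaI-digested and analyzed by capillary electrophoresis.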

[3] = ATG_M_61_CIS: Attagene CIS-FACTORIAL HepG2 Assay for M61 Transcription Factor (Internal Marker) (AID 2282937; active means hit-call score of the fitted dose curve at least 0.9, where 1 is the maximum; inactive means score below 0.9); details: HepG2 Attagene CIS-FACTORIAL M61 internal marker reporter; actives raise or lower the signal
Method in brief: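 HepG2 cells transiently transfected with multiplexed cis-promoter reporter units reporting endogenous transcription factor activity, measured 24 h after dosing. Reporter mRNA quantified by RT-PCR and capillary electrophoresis; bidirectional fit against DMSO baseline.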

[4] = ATG_PBREM_CIS: Attagene CIS-FACTORIAL HepG2 Assay for human Phenobarbital-responsive Enhancer Module (PBREM) (AID 2282955; active means hit-call score of the fitted dose curve at least 0.9, where 1 is the maximum; inactive means score below 0.9); details: HepG2 PBREM cis-reporter, Attagene multiplexed transcription; actives raise or lower the signal
Method in brief: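 HepG2 cells transiently transfected with multiple cis-regulated reporter units measure endogenous transcription factor activity; 24 h compound exposure. Reporter mRNA quantified by RT-PCR, fluorescent labelling, HpaI digestion and capillary electrophoresis; bidirectional fit versus DMSO.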

[5] = ATG_PXRE_CIS: Attagene CIS-FACTORIAL HepG2 Assay for human Pregnane X Receptor Element (PXRE) (AID 2282957; active means hit-call score of the fitted dose curve at least 0.9, where 1 is the maximum; inactive means score below 0.9); details: HepG2 Attagene CIS-FACTORIAL PXRE reporter, mRNA; actives raise or lower the signal
Method in brief: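 Read-out: fluorescence of reporter-specific RT-PCR products resolved by capillary electrophoresis, fitted bidirectionally relative to DMSO. Human HepG2 liver cells carried transfected cis-promoter reporter units and were exposed to chemicals for 24 h.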

[6] = ATG_PPRE_CIS: Attagene CIS-FACTORIAL HepG2 Assay for human Peroxisome Proliferator-activated Response Element (PPRE) (AID 2282958; active means hit-call score of the fitted dose curve at least 0.9, where 1 is the maximum; inactive means score below 0.9); details: HepG2 PPRE cis-element reporter, Attagene transcription factor profiling; actives raise or lower the signal
Method in brief: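 HepG2 cells are transiently transfected with multiplexed cis-promoter reporter units to report endogenous PPAR activity. After 24 h dosing, reporter mRNA is read by RT-PCR and capillary electrophoresis. Fitting is bidirectional against DMSO.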

[7] = ATG_Oct_MLP_CIS: Attagene CIS-FACTORIAL HepG2 Assay for human Octamer-Binding Transcription Factor (Oct) (AID 2282993; active means hit-call score of the fitted dose curve at least 0.9, where 1 is the maximum; inactive means score below 0.9); details: HepG2 Attagene cis-factorial Oct reporter, mRNA; actives raise or lower the signal
Method in brief: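 After 24 h compound exposure, transfected HepG2 cells were lysed for total RNA; reporter-specific cDNA was PCR-amplified, fluorescently labelled and sized by capillary electrophoresis. Bidirectional curve fitting used DMSO as baseline.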

[8] = target: human Peroxisome Proliferator-activated Receptor alpha (PPARa), PPARA (gene 5465) (UniProt Q07869); assay: ATG_PPARa_TRANS: Attagene TRANS-FACTORIAL HepG2 Assay for human Peroxisome Proliferator-activated Receptor alpha (PPARa) (AID 2283001)
Chain of human Peroxisome Proliferator-activated Receptor alpha (PPARa), PPARA (gene 5465) (Q07869 whole entry, looked up): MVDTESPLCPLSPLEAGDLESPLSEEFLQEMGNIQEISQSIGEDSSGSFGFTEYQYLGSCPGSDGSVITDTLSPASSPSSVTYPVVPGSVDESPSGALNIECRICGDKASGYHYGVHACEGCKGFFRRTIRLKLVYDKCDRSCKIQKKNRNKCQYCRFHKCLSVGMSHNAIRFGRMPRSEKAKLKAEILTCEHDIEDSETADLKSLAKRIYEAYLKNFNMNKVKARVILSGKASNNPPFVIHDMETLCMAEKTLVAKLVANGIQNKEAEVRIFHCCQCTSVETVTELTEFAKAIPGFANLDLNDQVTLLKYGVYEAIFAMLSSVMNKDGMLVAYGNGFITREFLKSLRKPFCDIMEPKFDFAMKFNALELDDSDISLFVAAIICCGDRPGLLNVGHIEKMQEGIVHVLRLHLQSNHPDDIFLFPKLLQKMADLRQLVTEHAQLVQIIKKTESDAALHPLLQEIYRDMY
Method in brief: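 Cells (HepG2) are transfected with multiple reporter transcription units, exposed to chemical for 24 h, then total RNA is reverse-transcribed and amplified. Labelled products are quantified by capillary electrophoresis; induction is referenced to DMSO.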

[9] = target: human Thyroid Receptor alpha (THRa1), THRA (gene 7067) (UniProt P10827); assay: ATG_THRa1_TRANS: Attagene TRANS-FACTORIAL HepG2 Assay for human Thyroid Receptor alpha (THRa1) (AID 2283014)
Chain of human Thyroid Receptor alpha (THRa1), THRA (gene 7067) (P10827 whole entry, looked up, the tested form may be a part): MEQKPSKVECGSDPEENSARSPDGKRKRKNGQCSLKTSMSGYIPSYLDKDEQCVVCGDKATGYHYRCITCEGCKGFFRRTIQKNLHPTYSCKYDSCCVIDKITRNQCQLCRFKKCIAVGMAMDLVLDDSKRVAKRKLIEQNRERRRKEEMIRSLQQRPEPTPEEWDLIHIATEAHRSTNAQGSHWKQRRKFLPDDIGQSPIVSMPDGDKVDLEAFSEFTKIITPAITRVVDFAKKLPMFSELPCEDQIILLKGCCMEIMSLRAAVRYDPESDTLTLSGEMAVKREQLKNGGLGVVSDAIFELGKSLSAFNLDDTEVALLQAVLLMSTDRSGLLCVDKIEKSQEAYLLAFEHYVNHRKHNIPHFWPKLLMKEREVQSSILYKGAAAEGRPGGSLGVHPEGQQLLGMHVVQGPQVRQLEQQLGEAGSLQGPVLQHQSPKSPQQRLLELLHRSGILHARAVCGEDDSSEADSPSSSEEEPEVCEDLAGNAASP
Method in brief: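 Transient HepG2 transfection, NR-Gal4 chimera driving GAL4-UAS reporters; 24 h compound exposure; total RNA, oligo(dT) RT, PCR, fluorescent primer extension, capillary electrophoresis. Upward direction vs DMSO control.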

[10] = target: Cellular tumor antigen p53 (Homo sapiens) (UniProt P04637); assay: TOX21_p53_BLA_p2_ratio: Tox21 HCT-116 p53 Agonism Beta-lactamase Assay, Ratio, Phase 2 (AID 2283592)
Chain of Cellular tumor antigen p53 (Homo sapiens) (P04637 whole entry, looked up): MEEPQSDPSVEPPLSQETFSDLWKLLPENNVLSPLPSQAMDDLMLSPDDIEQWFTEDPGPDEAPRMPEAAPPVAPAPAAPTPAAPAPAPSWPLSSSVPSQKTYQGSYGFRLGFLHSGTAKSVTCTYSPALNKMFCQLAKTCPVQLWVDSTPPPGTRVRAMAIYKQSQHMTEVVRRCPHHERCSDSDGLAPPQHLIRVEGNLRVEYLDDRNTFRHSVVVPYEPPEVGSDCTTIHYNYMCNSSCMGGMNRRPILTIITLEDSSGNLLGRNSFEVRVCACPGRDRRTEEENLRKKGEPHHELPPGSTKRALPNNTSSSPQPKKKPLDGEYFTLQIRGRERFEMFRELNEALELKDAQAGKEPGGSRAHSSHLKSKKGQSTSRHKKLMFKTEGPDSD
Method in brief: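 Readout: blue/green (460/530 nm) FRET emission ratio after 2 h CCF4-AM loading at room temperature, excitation 405 nm. HCT116 p53 bla cells, 16 h compound exposure at 37C, 5% CO2; agonist direction fitted against DMSO baseline.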

[11] = TOX21_p53_BLA_p5_viability: Viability Assessment in the Tox21 HCT-116 p53 Agonism Beta-lactamase Assay, Phase 5 (AID 2283600)
Method in brief: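 ATP luminescence (CellTiter-Glo, 30 min, RT) served as the viability read-out, with loss of signal indicating cytotoxicity. Compounds in DMSO were pinned at a 217-fold dilution onto 4000 cells/well and incubated 16 h, 37C.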

[12] = target: Cellular tumor antigen p53 (Homo sapiens) (UniProt P04637); assay: TOX21_p53_BLA_p4_ratio: Tox21 HCT-116 p53 Agonism Beta-lactamase Assay, Ratio, Phase 4 (AID 2283601)
Method in brief: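 HCT116 cells carrying an inducible beta-lactamase reporter were plated at 4000 cells/well, rested 5 h, then exposed to compounds in DMSO (217-fold dilution) for 16 h at 37C. CCF4-AM substrate was loaded 2 h at room temperature; 460/530 nm emission ratio scored gain-of-signal versus DMSO.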

[13] = ATG_AP_2_CIS: Attagene CIS-FACTORIAL HepG2 Assay for human Activator Protein 2 (AP-2) (AID 2282932; active means hit-call score of the fitted dose curve at least 0.9, where 1 is the maximum; inactive means score below 0.9); details: HepG2 AP-2 cis-reporter, Attagene transcription factor profiling; actives raise or lower the signal
Method in brief: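 Cells (HepG2) transfected with promoter-driven reporter constructs, treated 24 h. Total RNA reverse-transcribed, reporter cDNA PCR-amplified, FAM-labelled by primer extension, digested, resolved by capillary electrophoresis. Activity fitted both directions versus DMSO.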

[14] = ATG_SREBP_CIS: Attagene CIS-FACTORIAL HepG2 Assay for human Sterol Regulatory Element Binding (SREBP) (AID 2282962; active means hit-call score of the fitted dose curve at least 0.9, where 1 is the maximum; inactive means score below 0.9); details: HepG2 Attagene cis-factorial SREBP reporter, mRNA; actives raise or lower the signal
Method in brief: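 Endogenous factor activity is measured in HepG2 through multiplexed reporter units under cis-element control. Following a 24 h incubation, reporter transcripts are reverse-transcribed, PCR-amplified and sized by capillary electrophoresis; activity is fitted in both directions relative to DMSO.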

[15] = target: Peroxisome proliferator-activated receptor gamma (Homo sapiens) (UniProt P37231); assay: ATG_PPARg_TRANS: Attagene TRANS-FACTORIAL HepG2 Assay for human Peroxisome Proliferator-activated Receptor-gamma (PPARg) (AID 2283007)
Chain of Peroxisome proliferator-activated receptor gamma (Homo sapiens) (P37231 whole entry, looked up, the tested form may be a part): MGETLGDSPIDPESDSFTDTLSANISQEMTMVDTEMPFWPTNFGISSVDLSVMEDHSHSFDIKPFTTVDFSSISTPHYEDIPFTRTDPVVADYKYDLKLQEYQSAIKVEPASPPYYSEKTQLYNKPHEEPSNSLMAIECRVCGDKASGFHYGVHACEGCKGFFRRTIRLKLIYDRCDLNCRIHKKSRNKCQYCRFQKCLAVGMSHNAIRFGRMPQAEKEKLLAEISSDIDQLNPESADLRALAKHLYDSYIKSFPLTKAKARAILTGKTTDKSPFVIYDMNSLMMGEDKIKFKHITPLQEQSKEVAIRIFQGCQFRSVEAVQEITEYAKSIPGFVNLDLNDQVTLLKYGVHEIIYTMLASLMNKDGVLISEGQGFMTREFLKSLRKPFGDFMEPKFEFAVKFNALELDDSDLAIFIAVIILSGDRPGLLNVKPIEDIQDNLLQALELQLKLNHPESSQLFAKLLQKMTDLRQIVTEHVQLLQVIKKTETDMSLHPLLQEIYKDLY
Method in brief: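 HepG2 cells are transiently transfected with GAL4-UAS reporter units driven by chimeric NR-Gal4 fusions and dosed for 24 h. Reporter mRNA is quantified by RT-PCR, 6-FAM labelling, HpaI digestion and capillary electrophoresis. Induction is scored against DMSO.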

[16] = target: Retinoic acid receptor RXR-alpha (Homo sapiens) (UniProt P19793); assay: ATG_RXRa_TRANS: Attagene TRANS-FACTORIAL HepG2 Assay for human Retinoid X Receptor alpha (RXRa) (AID 2283012)
Chain of Retinoic acid receptor RXR-alpha (Homo sapiens) (P19793 whole entry, looked up, the tested form may be a part): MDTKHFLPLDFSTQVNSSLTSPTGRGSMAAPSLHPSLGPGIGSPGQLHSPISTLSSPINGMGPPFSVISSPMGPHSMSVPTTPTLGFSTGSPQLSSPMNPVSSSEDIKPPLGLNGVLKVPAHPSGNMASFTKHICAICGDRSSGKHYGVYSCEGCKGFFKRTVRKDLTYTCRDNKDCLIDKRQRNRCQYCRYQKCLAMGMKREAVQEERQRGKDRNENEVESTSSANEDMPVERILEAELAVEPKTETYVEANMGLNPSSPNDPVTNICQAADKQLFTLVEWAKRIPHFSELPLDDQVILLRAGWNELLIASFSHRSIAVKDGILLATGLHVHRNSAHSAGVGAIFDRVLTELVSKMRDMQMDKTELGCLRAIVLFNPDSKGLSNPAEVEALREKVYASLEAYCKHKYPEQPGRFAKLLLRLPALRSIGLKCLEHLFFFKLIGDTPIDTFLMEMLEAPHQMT
Method in brief: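 Measures exogenous chimeric NR-GAL4 activity in transfected HepG2 liver cells after 24 h of dosing. Induced reporter mRNA was detected by RT-PCR with capillary electrophoresis, and gain of signal was analysed against DMSO.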

[17] = ATG_GLI_CIS: Attagene CIS-FACTORIAL HepG2 Assay for human Zinc Finger Protein GLI1 (AID 2282945; active means hit-call score of the fitted dose curve at least 0.9, where 1 is the maximum; inactive means score below 0.9); details: HepG2, Attagene cis-factorial reporter mRNA, GLI element; actives raise or lower the signal
Method in brief: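 HepG2 cells transiently transfected with cis-promoter multiplexed reporter units report endogenous transcription factor activity. After 24 h chemical exposure, reporter mRNA was quantified by RT-PCR, 6-FAM labelling, HpaI digestion and capillary electrophoresis, with bidirectional fitting against DMSO.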

[18] = target: Cellular tumor antigen p53 (Homo sapiens) (UniProt P04637); assay: TOX21_p53_BLA_p3_ratio: Tox21 HCT-116 p53 Agonism Beta-lactamase Assay, Ratio, Phase 3 (AID 2283596)
Method in brief: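 Cells were seeded at 4000/well, rested 5 h at 37C, then dosed with DMSO compound solutions (217-fold dilution) for 16 h. CCF4-AM substrate was loaded for 2 h at room temperature, and the 460/530 nm emission ratio was fitted for gain of signal versus DMSO.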

[19] = target: Cellular tumor antigen p53 (Homo sapiens) (UniProt P04637); assay: TOX21_p53_BLA_p5_ratio: Tox21 HCT-116 p53 Agonism Beta-lactamase Assay, Ratio, Phase 5 (AID 2283599)
Method in brief: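 HCT-116 cells carrying a p53-inducible beta-lactamase reporter were seeded at 4000 cells/well and dosed after 5 h with compound in DMSO (217-fold dilution). After 16 h at 37C, CCF4-AM substrate was added for 2 h, and the 460/530 nm emission ratio was scored as gain-of-signal versus DMSO.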

[20] = ACEA_ER_AUC_viability: ACEA Biosciences xCELLigence Real-Time Cell Analysis on Estrogen Receptor Agonism for Viability (AID 2283782);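 further: hit means loss of impedance signal meaning reduced cell growth or viability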
Method in brief: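 Continuous-exposure impedance cell analysis uses T-47D cells in charcoal-stripped serum, eight 1:4 dilutions topping at 100 uM final, biological duplicate. Area under the growth curve at 80 h is fitted against DMSO baseline.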

Measured: AC50

C=CC(=O)OC
inactive: [1] | [2] | [3] | [4] | [5] | [6] | [7] | [8] | [9] | [10] | [11] | [12]

CCNCC
inactive: [1] | [13] | [2] | [3] | [6] | [14] | [8] | [15] | [16] | [9]

CC(C)[C@@H](C(=O)O[C@@H](C#N)c1cccc(Oc2ccccc2)c1)c1ccc(Cl)cc1
inactive: [1] | [13] | [2] | [3] | [17] | [4] | [6] | [14] | [15] | [9] | [10] | [18] | [19] | [11]

Oc1ccc(C2(c3ccc(O)cc3)c3ccccc3-c3ccccc32)cc1
active: [17] 19.1 µM | [5] 2.78 µM | [14] 13.6 µM | [10] 0.265 µM | [18] 0.906 µM | [19] 76.6 µM | [11] 74 µM | [12] 67.8 µM
inactive: [1] | [13] | [3] | [6] | [8] | [15] | [16] | [9]

Oc1ccc(Cl)cc1
active: [5] 27.9 µM
inactive: [1] | [2] | [3] | [17] | [4] | [6] | [14] | [16] | [9] | [10] | [18] | [19] | [11] | [12] | [20]

Nc1ccc(Cl)c(Cl)c1
inactive: [1] | [13] | [2] | [3] | [17] | [4] | [5] | [6] | [14] | [7] | [8] | [15] | [16] | [9] | [10] | [18] | [19] | [12]

CC(C)CCCCCCCOC(=O)c1ccccc1C(=O)OCCCCCCCC(C)C
inactive: [1] | [13] | [2] | [17] | [4] | [14] | [7] | [16] | [9] | [10] | [19] | [20]

CCCCCc1cc(O)cc(O)c1
active: [5] 9.47 µM | [6] 19.8 µM | [7] 60.8 µM | [15] 10.5 µM | [10] 83.7 µM
inactive: [1] | [13] | [17] | [4] | [8] | [9] | [10] | [18] | [19] | [12]

O=S(=O)(O)O
inactive: [1] | [13] | [17] | [14] | [7] | [8] | [16] | [9]
active: [20] 6.09 µM
